The text below walks through data of ChEMBL document CHEMBL2218924, “A broad activity screen in support of a chemogenomic map for kinase signalling research and drug discovery” (Biochem J, 2013).

The target in assay [1] is T1, Mitogen-activated protein kinase kinase kinase 7 (Homo sapiens) (UniProt O43318).
T1 sequence (whole entry): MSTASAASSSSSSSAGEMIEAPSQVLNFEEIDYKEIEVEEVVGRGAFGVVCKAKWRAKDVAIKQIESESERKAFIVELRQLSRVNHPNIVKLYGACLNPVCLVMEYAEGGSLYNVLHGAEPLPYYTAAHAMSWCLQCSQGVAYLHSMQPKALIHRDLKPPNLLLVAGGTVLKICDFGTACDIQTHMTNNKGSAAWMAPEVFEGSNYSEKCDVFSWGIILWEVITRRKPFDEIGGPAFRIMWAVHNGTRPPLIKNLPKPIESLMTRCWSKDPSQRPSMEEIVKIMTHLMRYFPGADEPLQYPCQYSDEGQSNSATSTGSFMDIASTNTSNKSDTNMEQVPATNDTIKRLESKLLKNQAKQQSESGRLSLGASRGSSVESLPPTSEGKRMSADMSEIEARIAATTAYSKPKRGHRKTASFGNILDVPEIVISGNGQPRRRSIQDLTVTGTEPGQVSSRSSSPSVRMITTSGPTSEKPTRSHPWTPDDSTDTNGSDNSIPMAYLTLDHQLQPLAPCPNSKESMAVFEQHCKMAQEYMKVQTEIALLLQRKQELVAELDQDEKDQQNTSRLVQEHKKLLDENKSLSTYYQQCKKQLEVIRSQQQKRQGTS
The note with it: at 1 µM.

Assay [2] has as its target T1, Mitogen-activated protein kinase kinase kinase 7 (Homo sapiens). The note with it: at 10 µM.
The target in assay [3] is T2, Serine/threonine-protein kinase TAO1 (Homo sapiens) (UniProt Q7L7X3).
T2 sequence (whole entry): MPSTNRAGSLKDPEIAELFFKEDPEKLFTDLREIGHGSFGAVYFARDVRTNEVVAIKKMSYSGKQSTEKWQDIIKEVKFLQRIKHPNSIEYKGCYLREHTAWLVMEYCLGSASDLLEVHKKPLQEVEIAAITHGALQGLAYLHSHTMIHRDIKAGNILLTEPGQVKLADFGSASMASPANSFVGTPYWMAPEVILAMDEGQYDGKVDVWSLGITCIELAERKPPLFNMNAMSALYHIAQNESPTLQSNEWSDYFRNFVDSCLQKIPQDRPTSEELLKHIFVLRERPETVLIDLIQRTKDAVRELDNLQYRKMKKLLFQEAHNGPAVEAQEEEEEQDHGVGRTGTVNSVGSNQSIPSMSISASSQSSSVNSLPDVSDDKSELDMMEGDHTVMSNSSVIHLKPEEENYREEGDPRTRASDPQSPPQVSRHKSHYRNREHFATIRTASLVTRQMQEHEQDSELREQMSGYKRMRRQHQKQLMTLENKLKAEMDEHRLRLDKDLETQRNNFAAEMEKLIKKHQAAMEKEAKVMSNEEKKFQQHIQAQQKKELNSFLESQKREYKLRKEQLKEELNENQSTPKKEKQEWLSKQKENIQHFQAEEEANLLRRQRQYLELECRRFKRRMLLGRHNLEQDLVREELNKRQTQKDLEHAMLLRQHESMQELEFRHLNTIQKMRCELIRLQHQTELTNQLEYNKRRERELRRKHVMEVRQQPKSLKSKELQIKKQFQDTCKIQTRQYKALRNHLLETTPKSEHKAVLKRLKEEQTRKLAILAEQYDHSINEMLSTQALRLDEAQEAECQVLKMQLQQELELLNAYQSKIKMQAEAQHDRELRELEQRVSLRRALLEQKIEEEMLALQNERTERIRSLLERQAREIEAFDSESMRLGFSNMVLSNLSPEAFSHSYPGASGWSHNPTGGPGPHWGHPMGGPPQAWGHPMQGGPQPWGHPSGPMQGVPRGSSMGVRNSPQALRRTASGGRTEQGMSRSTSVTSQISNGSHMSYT
The settings on record: at 1 µM.

For assay [4], the target named is T2, Serine/threonine-protein kinase TAO1 (Homo sapiens). The settings on record: at 10 µM.
The target in assay [5] is T3, Serine/threonine-protein kinase TAO2 (Homo sapiens) (UniProt Q9UL54).
T3 sequence (whole entry): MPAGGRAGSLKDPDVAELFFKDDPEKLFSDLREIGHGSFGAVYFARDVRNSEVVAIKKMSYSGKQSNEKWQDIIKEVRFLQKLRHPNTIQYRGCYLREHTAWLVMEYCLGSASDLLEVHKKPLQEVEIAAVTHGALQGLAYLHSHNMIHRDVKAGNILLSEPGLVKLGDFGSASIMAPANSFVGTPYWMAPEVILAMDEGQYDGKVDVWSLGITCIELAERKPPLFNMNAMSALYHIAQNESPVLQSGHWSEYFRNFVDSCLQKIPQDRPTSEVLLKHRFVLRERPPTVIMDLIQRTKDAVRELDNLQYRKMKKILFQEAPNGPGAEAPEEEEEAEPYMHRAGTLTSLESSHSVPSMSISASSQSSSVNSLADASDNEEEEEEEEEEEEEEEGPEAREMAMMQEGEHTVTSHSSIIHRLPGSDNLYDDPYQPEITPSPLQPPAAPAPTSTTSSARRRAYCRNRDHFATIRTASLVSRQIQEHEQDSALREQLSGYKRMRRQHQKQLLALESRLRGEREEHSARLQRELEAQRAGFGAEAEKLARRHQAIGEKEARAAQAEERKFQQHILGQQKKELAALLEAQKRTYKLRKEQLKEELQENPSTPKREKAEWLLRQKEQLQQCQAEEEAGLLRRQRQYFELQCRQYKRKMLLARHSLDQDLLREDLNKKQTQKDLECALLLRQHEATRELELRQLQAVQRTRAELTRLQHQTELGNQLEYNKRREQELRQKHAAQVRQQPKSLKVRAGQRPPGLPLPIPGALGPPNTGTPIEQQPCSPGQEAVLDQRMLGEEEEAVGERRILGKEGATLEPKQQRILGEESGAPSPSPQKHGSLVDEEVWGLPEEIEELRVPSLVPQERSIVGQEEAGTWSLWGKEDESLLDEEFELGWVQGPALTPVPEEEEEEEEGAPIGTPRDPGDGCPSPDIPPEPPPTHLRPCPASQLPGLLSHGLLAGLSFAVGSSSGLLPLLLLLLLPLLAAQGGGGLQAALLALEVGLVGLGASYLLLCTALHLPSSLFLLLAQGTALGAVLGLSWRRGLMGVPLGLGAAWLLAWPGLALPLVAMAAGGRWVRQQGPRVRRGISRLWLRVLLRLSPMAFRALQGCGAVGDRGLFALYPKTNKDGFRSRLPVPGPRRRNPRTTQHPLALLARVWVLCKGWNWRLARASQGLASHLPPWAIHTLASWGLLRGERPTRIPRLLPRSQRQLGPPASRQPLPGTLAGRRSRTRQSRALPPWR
The settings on record: at 10 µM.

Assay [6] addresses T4, Serine/threonine-protein kinase TAO3 (Homo sapiens) (UniProt Q9H2K8).
T4 sequence (whole entry): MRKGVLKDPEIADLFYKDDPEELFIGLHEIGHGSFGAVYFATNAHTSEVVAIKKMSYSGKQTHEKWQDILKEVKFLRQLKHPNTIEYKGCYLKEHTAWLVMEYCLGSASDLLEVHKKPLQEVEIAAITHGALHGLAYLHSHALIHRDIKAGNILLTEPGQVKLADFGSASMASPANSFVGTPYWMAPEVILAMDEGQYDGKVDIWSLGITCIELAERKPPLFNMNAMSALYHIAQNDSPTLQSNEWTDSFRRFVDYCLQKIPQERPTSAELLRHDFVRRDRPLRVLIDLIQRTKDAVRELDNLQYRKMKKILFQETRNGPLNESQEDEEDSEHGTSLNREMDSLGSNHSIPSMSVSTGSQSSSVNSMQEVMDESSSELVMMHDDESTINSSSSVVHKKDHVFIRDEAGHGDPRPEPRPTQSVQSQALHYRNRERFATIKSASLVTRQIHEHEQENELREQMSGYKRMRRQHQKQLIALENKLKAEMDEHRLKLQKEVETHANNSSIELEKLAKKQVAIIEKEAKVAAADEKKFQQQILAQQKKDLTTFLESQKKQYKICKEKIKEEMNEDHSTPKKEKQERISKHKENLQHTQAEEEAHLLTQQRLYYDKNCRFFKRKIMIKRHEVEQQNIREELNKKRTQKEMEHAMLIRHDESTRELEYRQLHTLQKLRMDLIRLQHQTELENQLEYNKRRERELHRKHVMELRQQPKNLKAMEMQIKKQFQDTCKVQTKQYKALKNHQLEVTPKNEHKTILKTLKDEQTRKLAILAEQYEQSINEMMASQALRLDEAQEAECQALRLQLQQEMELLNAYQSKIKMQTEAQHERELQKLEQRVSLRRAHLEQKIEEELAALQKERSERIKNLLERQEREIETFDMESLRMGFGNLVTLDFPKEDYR
The note with it: at 1 µM.

The target of assay [7] is T4, Serine/threonine-protein kinase TAO3 (Homo sapiens). The settings on record: at 10 µM.
Assay [8] has as its target T5, Serine/threonine-protein kinase TBK1 (Homo sapiens) (UniProt Q9UHD2).
T5 sequence (whole entry): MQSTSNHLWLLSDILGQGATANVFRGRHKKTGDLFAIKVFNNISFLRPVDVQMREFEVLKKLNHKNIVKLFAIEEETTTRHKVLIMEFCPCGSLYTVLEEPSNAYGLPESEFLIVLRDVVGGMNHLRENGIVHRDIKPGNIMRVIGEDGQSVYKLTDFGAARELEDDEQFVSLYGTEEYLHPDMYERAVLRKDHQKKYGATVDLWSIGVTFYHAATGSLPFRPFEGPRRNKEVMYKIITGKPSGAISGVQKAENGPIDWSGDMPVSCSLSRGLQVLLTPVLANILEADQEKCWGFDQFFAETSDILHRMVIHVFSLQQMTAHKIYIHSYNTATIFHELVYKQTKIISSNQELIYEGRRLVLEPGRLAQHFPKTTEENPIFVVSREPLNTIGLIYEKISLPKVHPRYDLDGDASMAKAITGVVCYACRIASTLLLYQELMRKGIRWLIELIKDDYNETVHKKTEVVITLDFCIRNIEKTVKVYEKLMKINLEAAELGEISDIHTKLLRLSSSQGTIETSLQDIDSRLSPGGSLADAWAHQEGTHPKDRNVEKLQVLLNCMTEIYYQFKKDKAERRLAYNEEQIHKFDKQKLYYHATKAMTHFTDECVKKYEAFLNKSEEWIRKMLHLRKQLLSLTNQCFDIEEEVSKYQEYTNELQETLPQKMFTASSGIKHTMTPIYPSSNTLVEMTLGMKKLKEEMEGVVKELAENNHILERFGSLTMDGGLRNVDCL
The settings on record: at 1 µM.

Assay [9] deals with T5, Serine/threonine-protein kinase TBK1 (Homo sapiens). The settings on record: at 10 µM.
The target in assay [10] is T6, TGF-beta receptor type-1 (Homo sapiens) (UniProt P36897).
T6 sequence (whole entry): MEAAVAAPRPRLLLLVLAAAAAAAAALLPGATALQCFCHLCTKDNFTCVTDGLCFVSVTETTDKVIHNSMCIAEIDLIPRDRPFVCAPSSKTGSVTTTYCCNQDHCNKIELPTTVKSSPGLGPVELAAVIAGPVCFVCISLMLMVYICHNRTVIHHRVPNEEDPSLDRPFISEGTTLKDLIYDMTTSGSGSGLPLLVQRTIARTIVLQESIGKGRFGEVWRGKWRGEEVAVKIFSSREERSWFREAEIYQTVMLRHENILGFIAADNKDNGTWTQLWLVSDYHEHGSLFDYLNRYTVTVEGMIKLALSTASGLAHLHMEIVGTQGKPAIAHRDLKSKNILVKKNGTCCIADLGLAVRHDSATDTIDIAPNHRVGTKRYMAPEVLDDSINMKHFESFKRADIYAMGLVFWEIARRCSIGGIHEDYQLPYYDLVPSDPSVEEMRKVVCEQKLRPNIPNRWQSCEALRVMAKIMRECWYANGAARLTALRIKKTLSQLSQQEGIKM
The settings on record: at 1 µM.

For assay [11], the target named is T6, TGF-beta receptor type-1 (Homo sapiens). The settings on record: at 10 µM.
Assay [12] deals with Insulin-like growth factor 1 receptor (Homo sapiens) (UniProt P08069). The note with it: at 1 µM.
Assay [13] shares this target. The settings on record: at 10 µM.

Insulin-like growth factor 1 receptor (Homo sapiens), sequence (P08069 31-736 limits assumed): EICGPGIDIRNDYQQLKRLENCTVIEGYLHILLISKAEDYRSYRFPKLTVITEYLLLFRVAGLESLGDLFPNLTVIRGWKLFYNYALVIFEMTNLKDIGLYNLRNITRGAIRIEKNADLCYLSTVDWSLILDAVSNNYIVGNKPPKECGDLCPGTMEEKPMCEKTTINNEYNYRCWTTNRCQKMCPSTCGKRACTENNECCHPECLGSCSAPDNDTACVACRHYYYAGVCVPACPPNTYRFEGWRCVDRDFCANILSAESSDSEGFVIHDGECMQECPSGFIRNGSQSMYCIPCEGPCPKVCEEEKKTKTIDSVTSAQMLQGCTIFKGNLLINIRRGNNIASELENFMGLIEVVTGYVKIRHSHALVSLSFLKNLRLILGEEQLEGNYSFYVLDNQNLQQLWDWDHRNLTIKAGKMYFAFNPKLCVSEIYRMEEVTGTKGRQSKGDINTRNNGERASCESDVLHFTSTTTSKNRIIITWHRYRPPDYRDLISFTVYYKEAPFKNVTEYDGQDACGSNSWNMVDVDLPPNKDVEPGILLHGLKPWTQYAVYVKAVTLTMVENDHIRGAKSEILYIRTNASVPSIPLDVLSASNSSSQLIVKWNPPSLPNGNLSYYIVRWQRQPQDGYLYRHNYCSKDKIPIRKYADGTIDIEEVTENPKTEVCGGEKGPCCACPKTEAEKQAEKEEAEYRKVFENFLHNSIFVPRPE
Insulin-like growth factor 1 receptor (Homo sapiens), sequence (P08069 741-1367 limits assumed): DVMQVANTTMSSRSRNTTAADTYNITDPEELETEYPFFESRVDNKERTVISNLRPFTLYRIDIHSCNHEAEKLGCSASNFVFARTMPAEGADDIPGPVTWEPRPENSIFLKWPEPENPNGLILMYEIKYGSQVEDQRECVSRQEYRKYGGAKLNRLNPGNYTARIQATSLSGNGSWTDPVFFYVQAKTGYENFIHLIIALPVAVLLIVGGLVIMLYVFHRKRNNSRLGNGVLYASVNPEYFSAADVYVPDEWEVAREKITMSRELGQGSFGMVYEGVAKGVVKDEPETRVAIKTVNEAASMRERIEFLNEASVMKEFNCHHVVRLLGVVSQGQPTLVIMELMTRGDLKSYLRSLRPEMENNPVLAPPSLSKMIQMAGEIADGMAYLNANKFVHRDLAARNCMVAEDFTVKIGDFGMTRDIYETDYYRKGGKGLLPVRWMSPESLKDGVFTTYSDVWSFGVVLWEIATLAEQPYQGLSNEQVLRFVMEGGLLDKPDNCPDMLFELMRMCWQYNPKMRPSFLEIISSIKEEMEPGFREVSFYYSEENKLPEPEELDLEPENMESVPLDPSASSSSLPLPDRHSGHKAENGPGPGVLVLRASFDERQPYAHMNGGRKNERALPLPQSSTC

As to `Cc1cccc(-c2[nH]c(C(C)(C)C)nc2-c2ccc3c(c2)OCO3)n1`, the residual activity in assay [1] is 89%; in assay [2] it was 90%; in assay [3], 103%; in [4], 98%; in assay [5], 90%; in [6], 101%. The residual activity in assay [7] turned out to be 102%; in [8] it was 73%; in assay [9], 72%; in assay [10], 10%; in assay [11] it was 0%; in assay [12], 106%. The residual activity in assay [13] came out at 96%.
